Experimental findings from ChEMBL document CHEMBL3988442, “University of Dundee, Small-Polar-MMV Screening Library” (2021) are described below.

Screen size: about 48,000 compounds; about 13,000 (27%) showed an effect of 50% or more. Some of the results follow.

This assay deals with Wolbachia pipientis. Description: Anti-Wolbachia Cell-Based Screen. The class given is functional. The arrangement: scale not given: in the data most compounds retested in dose-response had high values. Particulars: 5 µM.
As for `CCc1noc(CN2CCCN(Cc3cccs3)CC2)n1`, the “Percent Effect” value amounted to 74.2%. Take `CC(=O)N1CC(=O)N(c2cnn(C)c2)CC12CCN(Cc1nccs1)C2` (stereo not drawn): the “Percent Effect” value was -3.662%.

In the case of `CC1(C)CN(C(=O)NCCc2ccn(-c3ccccc3)n2)CCO1`, the “Percent Effect” value came out at -7.348%.

Consider `CCn1nc(C)c(CCn2ccnc2-c2cc3n(n2)CCNC3)c1C`, for which the “Percent Effect” value is recorded as 7.532%.

Consider `O=C(Cn1ccc(=O)[nH]c1=O)NCc1cccnc1OCC(F)(F)F`, for which the “Percent Effect” value worked out at 7.684%.

On to `CCn1c(C2CCCN2Cc2noc(C(C)(C)C)n2)nc2ccccc21` (stereo not drawn), for which the “Percent Effect” value turned out to be 117.3%.

For `CN1Cc2c(C(=O)Nc3cccnc3)ncn2-c2ccccc2S1(=O)=O.O=C(O)C(F)(F)F`, the “Percent Effect” value was -4.618%. The same measure for `Cc1nc(NC(=O)C2CCCN(C(N)=O)C2)sc1-c1ccccc1` (stereo not drawn): 3.163%; for `Cc1nc(CN2CCN(C(=O)CCC(=O)c3ccccc3)CC2)no1`: 17.55%; for `Cc1nn(C)c(C)c1C1CCCN1C(=O)CCCc1ccccn1` (stereo not drawn): 91.34%. For the compound `CN(C)CCNC(=O)c1ccc(OC2CCN(CC3CC3)CC2)c(Cl)c1`, the “Percent Effect” value is 3.166%. The value for `CCCN(Cc1nccn1C)C(=O)c1cc(C(C)C)on1` was -14.15%; that for `COCCN1CCn2c(nc3cc(C(=O)NC(C)C)ccc32)C1` was 122.8%; that for `CC(C(=O)N(C)Cc1ccc(Br)o1)n1cncn1` (stereo not drawn) was -10.62%. As for `O=C(CN1C=Nc2ccccc2S1(=O)=O)NC1CCCCC1`, the “Percent Effect” value is on record as -27.98%.

Consider `Cc1ncc(CN)c(-c2cn(C)c3ccccc23)n1`, for which the “Percent Effect” value is 142.3%. The same measure for `O=C(NC1CC(=O)N(C2Cc3ccccc3C2)C1)c1cc[n+]([O-])cc1` (stereo not drawn): 5.46%.

As to `CN(Cc1cc(-c2ccncc2)no1)Cc1nccn1C`, the “Percent Effect” value is reported as 1.044%.

As for `O=C(O)C(F)(F)F.O=C(c1cnccn1)N1CCc2ncnc(-c3cccnc3)c2CC1`, the “Percent Effect” value was -7.804%. With `CCc1ccc(C(NC(=O)CCS(C)(=O)=O)C(C)(C)C)o1` (stereo not drawn), the “Percent Effect” value was determined as 18.74%.

On to `Cn1ccnc1CN1CCCCC1Cn1cccn1` (stereo not drawn), for which the “Percent Effect” value was determined as 5.027%. The value for `O[C@H]1[C@H](n2cc(-c3ccccn3)nn2)c2ccccc2C12CCNCC2` was -37%; that for `CCn1nnc2cc(C(=O)N3CCCC3Cn3cc(C)cn3)ccc21` (stereo not drawn) was -10.21%.

Take `Cc1[nH]c(-c2ccccc2)nc1C(=O)N1CCC2(CCCO2)CC1`: the “Percent Effect” value is -0.5796%. The same measure for `CN(Cc1ccccc1)C(=O)[C@@H]1Cc2[nH]cnc2CN1C`: 13.33%. In the case of `Cc1nc(CN2CCN(c3ccc(Cl)cn3)CC2)no1`, the “Percent Effect” value amounted to 102.8%. For the compound `COCCN(Cc1ccccc1C)c1nc(C)nc2oc(C)nc12`, the “Percent Effect” value was determined as 9.543%. Take `CC(=O)N1CCC(Cc2nccnc2-c2c(C)n[nH]c2C)C1` (stereo not drawn): the “Percent Effect” value worked out at 110.3%. The value for `Cc1nn(C)c(C)c1C1CCCN1Cc1nc(C)c2ccccc2n1` (stereo not drawn) was 40.75%; that for `Cc1ccc(CNc2n[nH]c(C)n2)cc1` was 101.1%. With `CS(=O)(=O)N1CC2(CCN(Cc3ccccn3)C2)Cc2ccccc21` (stereo not drawn), the “Percent Effect” value is recorded as 111%. Turning to `Cc1cc(CN2CCOC(CN(C)C)C2)no1` (stereo not drawn), the “Percent Effect” value was -11.72%. The same measure for `CCc1ccsc1CNC(=O)CNC(=O)C(C)(C)C`: -1.133%. On to `O=C(CSc1nc2c(cnn2CCO)c(=O)[nH]1)N1CCCCCC1`, for which the “Percent Effect” value was -26.62%. On to `CN(Cc1ncc[nH]1)c1nc(-c2ccccn2)nc2c1CCNCC2`, for which the “Percent Effect” value is reported as -0.01551%. `CSCC(C)C(=O)NCc1c(C)nc2cc(=O)[nH]n2c1C` (stereo not drawn): the “Percent Effect” value is -19.78%. The value for `O=C(Nc1cc(-c2ccccc2)on1)N1CC[C@H](O)C1` was -19.05%. The value for `Cc1csc(C2CCCCN2C(=O)c2cnn3ccc(C)nc23)n1` (stereo not drawn) was 2.073%. Regarding `COc1cc(F)c(NCc2nc3ccccc3n2C)cc1OC`, the “Percent Effect” value is given as 108.7%.

As for `NC[C@H]1CC[C@H](C(NC(=O)CC2CCCCC2)c2ccccn2)CC1` (stereo partly drawn), the “Percent Effect” value is recorded as 140.5%. Consider `CNS(=O)(=O)CCNc1cc(C)nc2cc(C)nn12`, for which the “Percent Effect” value is -6.261%. Regarding `CC(=O)NCC(=O)N1CCOC2(CCCN(c3cccnc3)C2)C1.O=C(O)C(F)(F)F` (stereo not drawn), the “Percent Effect” value came out at -5.55%. The value for `O=C(CCc1ccc(C(F)(F)F)cc1)N1CCCS1(=O)=O` was -13.79%; that for `CC(C(=O)N1CCCN(c2ccc(C#N)cc2)CC1)n1ccnc1` (stereo not drawn) was -8.735%. `CC(C)=CCN1C[C@H]2CC[C@@H]1CN(Cc1coc(C)n1)C2`: the “Percent Effect” value was -7.778%. Regarding `COCC(C)(CCO)NC(=O)Nc1c(F)cccc1Br` (stereo not drawn), the “Percent Effect” value was 1.184%. As to `COc1ccccc1C(NC(=O)CN(C)C(C)C)c1noc(C)n1` (stereo not drawn), the “Percent Effect” value turned out to be -26.87%.

`Cc1ccc(N2CCN(CC3CC3)C3(CCN(C(C)C)CC3)C2=O)cn1.O=C(O)C(F)(F)F`: the “Percent Effect” value is -1.753%. Consider `CN(C)C(=O)N1C[C@@H](C(=O)NCc2ccco2)C[C@H]2OCC[C@H]21`, for which the “Percent Effect” value was determined as 111.8%. The same measure for `CN(C)c1ccc2c(c1)CN(C(=O)c1cnccn1)C2c1cnco1` (stereo not drawn): 6.67%; for `CS(=O)(=O)N1CCCCCC1C1CCN(c2ncccn2)CC1` (stereo not drawn): -4.856%. In the case of `CN(C)Cc1ccnc(C2CCCN2Cc2cccc(F)c2F)n1` (stereo not drawn), the “Percent Effect” value was determined as 111%.

For `Cc1nncn1CCNC(=O)C(C)(C)c1cccc(F)c1`, the “Percent Effect” value came out at -15.91%. The value for `CC(C)Oc1ccc(CN2CCCC(N3CCOCC3)C2)cc1CO` (stereo not drawn) was -0.1551%; that for `CCS(=O)(=O)NCCNc1c(C#N)cnc2c(F)cc(F)cc12` was 9.088%; that for `CCN1CCC(N2C[C@@H](C(=O)O)[C@H](c3cccc(OC)c3)C2)CC1` was 12.25%.

`CCCn1ncc(C(=O)NC(C)c2c(C)nn(CC)c2C)c1C` (stereo not drawn): the “Percent Effect” value is listed as 101.8%. As for `Cc1nn(C)c2nc(N3CCC(C(O)c4nccn4C)CC3)sc12` (stereo not drawn), the “Percent Effect” value is listed as -3.971%.

In the case of `COc1c(-c2ccc(O)cc2)oc2cc(O)cc(O)c2c1=O` [ISOKAEMPFERIDE], the “Percent Effect” value is given as 3.468%.

With `O=C(NCCOc1ccc(Cl)cc1)N1CCS(=O)(=O)CC1`, the “Percent Effect” value is 9.107%.

On to `CC(C)(C)SCC(=O)NC(C)(C(N)=O)c1cccc(Cl)c1` (stereo not drawn), for which the “Percent Effect” value was 113.7%.

Take `O=C1CCN(C(=O)CCc2ccc(Cl)cc2Cl)CCN1`: the “Percent Effect” value came to 106.4%. For `CN(C)C(=O)COCc1cncc2c1CCN(Cc1ccccc1)C2.O=C(O)C(F)(F)F.O=C(O)C(F)(F)F`, the “Percent Effect” value is on record as -0.7445%. The same measure for `CC(NC1(CNC(=O)Cn2cccn2)CCOCC1)c1ccccc1` (stereo not drawn): -4.179%; for `CC(C)CN(C(=O)COc1ccc(C(N)=O)cc1)C1CCN(C)CC1`: -11.28%. Regarding `CC1CCCN(c2ccc(C(N)=O)cc2NC(=O)CC2=CCNCC2)C1` (stereo not drawn), the “Percent Effect” value is 16.61%.

`CC1c2ncc(CNC(=O)C3CC3)n2CCN1Cc1ccncc1.O=C(O)C(F)(F)F.O=C(O)C(F)(F)F` (stereo not drawn): the “Percent Effect” value is 104.7%.

With `CCn1ncc2c1C(COC)CN(Cc1cccnc1)C2.O=C(O)C(F)(F)F.O=C(O)C(F)(F)F.O=C(O)C(F)(F)F` (stereo not drawn), the “Percent Effect” value amounted to 103%.

Turning to `COc1ccc(N2CCN(C(=O)CCn3nnnc3C)CC2(C)C)cc1`, the “Percent Effect” value is 5.117%. The same measure for `CCc1nc(CNC(=O)Nc2ccc(C(=O)NC)cc2C)cs1`: -1.988%; for `Cn1ccnc1COc1ccc(NC(=O)C2CCCO2)cc1` (stereo not drawn): -13.75%; for `CN(C)C(=O)COC[C@@]12CCC[C@@H]1CN(C1CCC1)C2.O=C(O)C(F)(F)F`: 4.654%. Consider `CCCSCC(=O)NCc1cccc(CN(C)CC)c1`, for which the “Percent Effect” value is given as 105%.
